# Measured values reported in PubChem BioAssay AID540257 (Southern Research Specialized Biocontainment Screening …, 2011).
# The campaign covered roughly 1,800 compounds. About 15 (0.8%) were called active. How the calls were made is not given here. A selection follows. Results with a measured potency or affinity are listed apart.
# Assay: antiviral activity against H1N1 influenza, dose response, cell-based, strain KY136 (AID 540257)
# Conditions: H1N1 KY136 influenza antiviral cell assay, % inhibition; series mostly up to 40 µM; inhibition: at the top concentration
row,SMILES,inhibition
1,O=C(Nc1cc(Cl)ccc1N1CCOCC1)c1cnccn1,2.51% (inactive)
2,COc1ccc(Nc2ncccc2C(=O)Nc2ccccc2)cc1,-5.03% (inactive)
3,COc1ccc(OC)c(-n2c(SCC(N)=O)nnc2-c2c[nH]c3ccccc23)c1,4.59% (inactive)
4,Cc1ccnc2nc(C(=O)Nc3nc(-c4ccccn4)cs3)nn12,3.18% (inactive)
5,O=C(CSc1nnc(CCCOc2ccc(Cl)cc2Cl)o1)Nc1ccc(C(=O)O)cc1,-0.09% (inactive)
6,COc1ccc(NC(=O)CNS(=O)(=O)c2ccc(Cl)cc2)cc1OC,1.52% (inactive)
7,CC1=[N+](C)c2c(ccc3cccnc23)C1(C)C,-1.21% (inactive)
8,CN(C)c1ccc(C=c2c3cc([N+](=O)[O-])ccc3n3c2cc(-c2ccccc2)[n+]3C)cc1,-5.42% (inactive)
9,CC(c1cccs1)N(Cc1ccco1)C(=O)Nc1ccc(Cl)c(Cl)c1 (stereo not given),-7.16% (inactive)
10,Cc1c(NC(=S)N/N=C\c2ccccc2O)c(=O)n(-c2ccccc2)n1C,-1.97% (inactive)
11,O=C(CS(=O)(=O)c1cn(Cc2ccc(Cl)cc2)c2ccccc12)N1CCCCC1,1.62% (inactive)
12,COC1=C(Nc2ccc(OC)cc2)C(=O)c2ccccc2C1=O,-4.13% (inactive)
13,Cc1ccccc1NC(=O)CSc1nn2c(=O)c(C)nnc2s1,-5.32% (inactive)
14,C(=N\Nc1nc2ccccc2[nH]1)/c1cccc2cccnc12,-3.18% (inactive)
15,C[C@@H]1NC(=O)N[C@@H]1CCCCCC(=O)O,0.46% (inactive)
16,C=CCC1c2cccc(C(=O)O)c2C(=O)N1c1ccc(F)cc1 (stereo not given),-0.92% (inactive)
17,Cc1cc(C)cc(NC2=C(N)C(=O)c3ccccc3C2=O)c1,-0.3% (inactive)
18,CCc1ccc(NC(=O)N(CCN2CCOCC2)Cc2ccc3c(c2)CCCN3CC)cc1,1.01% (inactive)
19,CCCc1nc(SCc2cccnc2)c2c(=O)n(C)c(=O)n(C)c2n1,0.3% (inactive)
20,Cc1ccccc1NC(=S)N(CCN(C)C)C(C)c1ccccn1 (stereo not given),8.04% (inactive)
21,Cc1ccc(S(=O)(=O)/N=C2\C=C(Nc3cccc(C(=O)O)c3)C(=O)c3ccccc32)cc1,-0.83% (inactive)
22,CCCN(CCC)CCCNC(=O)CCNS(=O)(=O)c1ccc(Br)cc1,-1.67% (inactive)

row,SMILES,inhibition
1,O=C(NCc1cccs1)c1cnc2sccn2c1=O,0.92% (inactive)
2,CN1CCc2c(sc(NC(=O)C3CCCCC3)c2C(N)=O)C1,2.08% (inactive)
3,COc1cc(N(C)C)ccc1C=c1c2ccccc2n2c1cc(-c1ccccc1)[n+]2C,-5.05% (inactive)
4,O=C(NCc1cccnc1)C1c2ccccc2C(=O)N1C1CCCCCCC1 (stereo not given),0.93% (inactive)
5,CN(C)c1ccc(Cc2ccc(N(C)C)cc2)cc1,-1.19% (inactive)
6,Nc1nc(-c2ccccn2)nc(N)c1Cc1c(F)cccc1Cl,-2.88% (inactive)
7,COC(=O)CNC(c1ccccc1)c1cc(C)ccc1NS(=O)(=O)c1ccc(C)cc1 (stereo not given),20.3% (inactive)
8,CN(C)CCCNC(=S)NCC(c1ccc(Cl)cc1Cl)c1c[nH]c2ccccc12 (stereo not given),-16% (inactive)
9,O=C(Nc1nc2c(s1)CCCC2)c1ccc(Br)s1,-2.12% (inactive)
10,Cc1cccc(N2CCN(C(=O)c3cc4ccccc4oc3=O)CC2)c1C,-3.85% (inactive)
11,COc1cc(N/N=C/c2ccccc2O)ncn1,-1.49% (inactive)
12,CCOc1ccc(-c2nc(C#N)c(N3CCOCC3)o2)cc1,1.35% (inactive)
13,CCc1ccc(S(=O)(=O)/N=C2\C=C(Nc3ccc(O)cc3)C(=O)c3ccccc32)cc1,-1.51% (inactive)
14,O=C(Nc1nc(-c2ccccc2)cs1)c1ccc(S(=O)(=O)N2CCc3ccccc32)cc1,0% (inactive)
15,c1ccc(-c2nc(-c3ccncc3)n[nH]2)nc1,0.76% (inactive)
16,Oc1cccc2ccc(Nc3ccccn3)nc12,-14.1% (inactive)
17,O=C(N/N=C/c1ccccc1O)C1SCCCS1,-12.7% (inactive)
18,CCCCOc1cccc(-c2nnc(NC(=O)CSc3ccc(C)cc3)s2)c1,0.19% (inactive)
19,CC(=O)NC(c1ccccc1)c1cc([N+](=O)[O-])c2cccnc2c1O (stereo not given),-0.23% (inactive)
20,Nc1[nH]c(N=NC(=O)c2ccccc2O)c2ccccc12,-1.36% (inactive)
21,COc1cc(-c2n[nH]c(=S)n2-c2cccc(C(F)(F)F)c2)cc(OC)c1OC,-0.46% (inactive)
22,O=C(CCCN1C(=O)/C(=C/c2ccc3c(c2)OCO3)SC1=S)Nc1ccc(C(=O)O)cc1,-1.62% (inactive)

row,SMILES,inhibition
1,CN1CCN(NC(=O)CN2C(=O)/C(=C/c3ccccc3Cl)SC2=S)CC1,0.15% (inactive)
2,CCOC(=O)c1ccc(Nc2c(CC)c(C)nc3ncnn23)cc1,-0.18% (inactive)
3,COc1ccccc1N1CCN(C(=O)CCCn2c(=O)[nH]c3ccsc3c2=O)CC1,-0.55% (inactive)
4,O=C1CCCC2=C1C1(CCCCC1)N=C(Nc1nc3ccccc3s1)N2,-0.46% (inactive)
5,O=C(O)c1cccc2c1/C(=N/O)c1ccccc1-2,-1.51% (inactive)
6,O=C(COC(=O)c1ccc([N+](=O)[O-])cc1)Nc1cccnc1Cl,2.51% (inactive)
7,C[n+]1c(/C=C/c2ccc(O)cc2)ccc2ccccc21,-0.74% (inactive)
8,COc1cc(C=NO)nc(-c2ccccn2)c1,-15.2% (inactive)
9,O=[N+]([O-])c1cccc(C=Nc2cc3c(cc2Br)OCCO3)c1,0.23% (inactive)
10,CCOc1ccccc1CNC(=O)c1ccc2c(c1)N(CC)CCS2,-6.06% (inactive)
11,Clc1ccc(-c2nnc(N3CCCC3)nn2)cc1,1.97% (inactive)
12,CCCS(=O)(=O)n1nc(-c2ccccc2)cc1N,1.16% (inactive)
13,O=C(Nc1ccc(N2CCOCC2)cc1)Nc1ccc(Cl)c(Cl)c1,-14.1% (inactive)
14,Nc1nc(Nc2ccccc2)nc(NCc2ccco2)c1[N+](=O)[O-],-3.58% (inactive)
15,O=C1CC(c2ccccc2)Cc2nc(NCc3ccco3)ncc21 (stereo not given),13.9% (inactive)
16,C=CC[n+]1c(/C=C2\C=Cc3cc(C)ccc3N2CC)ccc2ccccc21,-1.51% (inactive)
17,O=C1C(=C(c2ccccc2)c2ccccc2)Nc2ccccc21,4.26% (inactive)
18,O=C(CN1CCN(S(=O)(=O)c2ccccc2)CC1)Nc1ccc(N2CCOCC2)cc1,0.12% (inactive)
19,O=S(=O)(c1cccs1)N1CCN(CC(O)COc2cc(Cl)ccc2Cl)CC1 (stereo not given),-12.7% (inactive)
20,O=C(CCc1ccccc1)Nc1cc2c(cc1Cl)OCCO2,3.94% (inactive)
21,O=C(COC(=O)[C@H](Cc1c[nH]c2ccccc12)NC(=O)c1cccs1)NCc1ccccc1,4.26% (inactive)
22,O=C(Nc1ccccc1C(=O)NCc1cccnc1)c1ccc(Cl)cc1Cl,-1.04% (inactive)

row,SMILES,inhibition
1,c1ccc(Cn2nnc3c(N4CCCCCC4)ncnc32)cc1,0% (inactive)
2,CCOC(=O)N1CCN(c2cc(=O)n(-c3ccc(C)cc3)c(=O)[nH]2)CC1,0.45% (inactive)
3,O=C1C(Nc2ccc(O)cc2)=C/C(=N/S(=O)(=O)c2cccs2)c2ccccc21,-5.8% (inactive)
4,O=C(NC(=S)NNC(=O)c1cnccn1)c1ccc(Cl)cc1,-2.73% (inactive)
5,O=C1CSC(=S)N1N=Cc1ccccc1O,-1.49% (inactive)
6,O=C(Nc1cccc(Cl)c1)c1cc(N=Nc2ccc([N+](=O)[O-])cc2Cl)ccc1O,-2.11% (inactive)
7,CC(=O)N1CCC(N(CCCOC(C)C)C(=O)Nc2ccc(Cl)cc2)CC1,0.58% (inactive)
8,CCOC(=O)c1c(C2CC2)csc1NC(=O)COC(=O)c1ccc[n+]([O-])c1,-0.55% (inactive)
9,COCc1cc(=O)[nH]c(Nc2nc3ccccc3o2)n1,0.12% (inactive)
10,O=[N+]([O-])c1ccc(O)c(/C=N/Nc2nn[nH]n2)c1,-2.43% (inactive)
11,Cc1ccc(C(=O)Nc2nc(-c3ccccn3)cs2)o1,-1.74% (inactive)
12,COc1ccc(CC(=O)N2N=C(C)CC2(O)c2cccnc2)cc1OC (stereo not given),0.64% (inactive)
13,CCOc1ccc(OCCOCCn2ccnc2)cc1,1.34% (inactive)
14,Cc1ccc(S(=O)(=O)N2CCN(C(=O)c3ccc(N4CCCC4)c([N+](=O)[O-])c3)CC2)cc1,-1.55% (inactive)
15,COc1ccc(CNC(=O)Cn2ccc([N+](=O)[O-])n2)cc1OC,1.93% (inactive)
16,CCN(C(C)=O)c1cnc(C=NNC(N)=S)c2ccccc12,-5.03% (inactive)
17,Cc1cc2ncn(C(=O)c3c(-c4ccccc4Cl)noc3C)c2cc1C,0.59% (inactive)
18,Oc1c(C(Nc2ccccn2)c2ccccn2)ccc2cccnc12 (stereo not given),-3.95% (inactive)
19,COc1ccc(N2CCN(CCNC(=O)Nc3ccc([N+](=O)[O-])cc3OC)CC2)cc1,-2.3% (inactive)
20,CCOc1ccc(N=Cc2c(O)cc(C)oc2=O)cc1,-0.39% (inactive)
21,CN(C)c1ccc(N=Nc2ccccc2C(=O)OCC(=O)N(C)c2ccccc2)cc1,1.62% (inactive)
22,NC(=O)NC(=O)CC1S/C(=N/N=C2\CSC(=O)N2)NC1=O (stereo not given),0.45% (inactive)

row,SMILES,inhibition
1,CC(=O)Oc1ccc(NC(=O)Cc2ccccc2)cc1,-0.12% (inactive)
2,COc1ccc2cc3c(N)nn(C(=O)Cc4ccccc4OC)c3nc2c1,-1.82% (inactive)
3,CN(C)c1ccc(CN2CC=C(c3ccc(F)cc3)CC2)cc1,-1.04% (inactive)
4,CC(NS(C)(=O)=O)C(c1cccs1)N1CCN(c2ccccc2)CC1 (stereo not given),0.3% (inactive)
5,O=C(N/N=C/c1ccco1)Nc1ccccc1,0.15% (inactive)
6,Cc1ccccc1NC(=S)N/N=C/c1ccc(O)cc1O,-5.22% (inactive)
7,COc1ccc(C2C3=C(CC(C)(C)CC3=O)Oc3ncn(Cc4ccco4)c(=N)c32)cc1 (stereo not given),2.82% (inactive)
8,Cc1ccccc1CNC(=O)CCC(=O)N1CCOc2ccc(Cl)cc21,1.35% (inactive)
9,CCC(C)NC(=O)CN1C(=O)COc2ccc(S(=O)(=O)N3CCOCC3)cc21 (stereo not given),0.81% (inactive)
10,CS(=O)(=O)N1CCC(Oc2cccc(C(=O)NCCCC3CCCC3)c2)CC1,-2.3% (inactive)
11,CC(/C=C/c1ccccc1)=N\NC(=O)Cn1nc(C)cc1C,0% (inactive)
12,O=C(Cn1c(=O)c(C(F)(F)F)nc2ccccc21)N1CCC2(CC1)OCCO2,1.56% (inactive)
13,Cc1cccn2c(=O)c(C=C(C#N)C#N)c(N3CCN(c4ccccc4)CC3)nc12,0.28% (inactive)
14,CCCCN1C(=O)NC2NC(=O)NC21 (stereo not given),-2.02% (inactive)
15,CC(C)C(C(=O)Nc1ccccc1F)N1C(=O)c2ccccc2C1=O (stereo not given),0.58% (inactive)
16,O=C(Nc1ccccc1)c1ccc[n+](Cc2ccc([N+](=O)[O-])cc2)c1,2.67% (inactive)
17,O=C1C(NS(=O)(=O)c2cccs2)=C(N2CCN(c3ccccc3)CC2)C(=O)c2ccccc21,-2.3% (inactive)
18,Fc1cccc(Nc2ncnc3c2cnn3-c2ccccc2)c1,-16% (inactive)
19,O=C1c2ccccc2C(=O)c2c1cccc2N1CCOCC1,-0.45% (inactive)
20,O=C(N/N=C/C1C(=O)NC(=S)N(c2ccccc2)C1=O)c1cc(Br)c(O)c(Br)c1 (stereo not given),-1.19% (inactive)
21,CCOC(=O)c1sc(NC(=O)c2ccc3ncsc3c2)nc1C,4.13% (inactive)
22,O=[N+]([O-])c1cc(Br)c2nsnc2c1N1CCOCC1,4.84% (inactive)
